# Source: PubChem BioAssay AID1645849 (National Center for Advancing Translational Sciences (NCATS), 2021)
# Results filed as inconclusive are left out. Where a call stands in place of a potency, no number is given. Calls of active or inactive are those of the source. Calls come from the whole dose curve; as a rule, active = well fitted inhibition curve with a large enough effect in the repeat runs; inconclusive = weak or mixed curves; inactive = no such curve, though single readings can be large or run the other way.
# Assay: Comparison of Janus kinase inhibitors to block the type I interferon pathway in human skeletal muscle cells: JAK inhibition assay
# Settings: IFN pathway HiBiT reporter; series mostly up to 45.9 µM
# Description: Assay Submitter: Travis B. Kinder Ph.D.
# National Center for Advancing Translational Sciences (NCATS)
# The family of Janus kinases (JAK1, JAK2, JAK3, TYK2) mediate signal transduction from cytokine receptors through phosphorylation and activation of intracellular signaling pathways and transcription factors. Small molecule antagonists of JAKs (jakinibs) have been developed with varying selectivity for the use in malignancies and immune regulation. […] We have assayed a library of 48 jakinibs for their ability to inhibit the JAK1/TYK2-dependent type I interferon (IFN) - major histocompatibility complex (MHC) class I pathway in human skeletal muscle cells genome-engineered to fuse a pro-luminescent HiBiT peptide to endogenous MHC class I.
# The assay utilized CRISPR/Cas9 genome-engineered immortalized human myoblasts, C25cl48, where a pro-luminescent reporter HiBit was fused to the C-terminus of endogenous MHC class I allele HLA-B*08:01 (HLA-B HiBit myoblasts) (Kinder et al., 2020). […] After 24 hrs of treatment, cells were assayed by Nano-Glo HiBiT Lytic Detection System (Promega) and luminescence measured by a ViewLux 1430 Ultra HTS (Perkin Elmer). […]
# 7; Detector; 5 sec; Measure luminescence with ViewLux 1430 Ultra HTS (Perkin Elmer). […]
row,Compound,Potency
1,CC(C)(O)/C=C\C(=O)[C@](C)(O)[C@H]1[C@H](O)C[C@]2(C)[C@@H]3CC=C4[C@@H](C=C(O)C(=O)C4(C)C)[C@]3(C)C(=O)C[C@@]12C,5.65 µM (active)
2,CC1CCCCCC(=O)c2c(O)cc(O)cc2CC(=O)O1 (configuration not stated),inactive
